Experimental data published in PubChem BioAssay (Tox21).
Inconclusive results are not listed. Unmarked numbers belong to inactive results. Activity calls are given as the source filed them. The call rests on the fitted dose curve; in most records, active means well fitted inhibition curve with a large enough effect in the repeat runs; inconclusive means weak or mixed curves; inactive means no such curve, though single readings can be large or run the other way.
On the % scale 0 is the no-effect control and ±100 the full control effect; potency means the concentration at half of the fitted maximal effect.

What follows are compounds tested against Cytochrome P450 3A4 (Homo sapiens) (UniProt P08684) (assay: Cytochrome P450 Family 3 Subfamily A Member 4 (CYP3A4) small molecule antagonists: luciferase reporter qHTS assay (AID 1671201; further: nearly all actives have a fitted effect of over 50% in size)). Details: P450-Glo CYP3A4 enzyme, luciferin luminescence, 1 h; series mostly up to 115 µM; activity change, negative = inhibition: at the top concentration.
Cytochrome P450 3A4 (Homo sapiens), sequence (P08684 whole entry, looked up): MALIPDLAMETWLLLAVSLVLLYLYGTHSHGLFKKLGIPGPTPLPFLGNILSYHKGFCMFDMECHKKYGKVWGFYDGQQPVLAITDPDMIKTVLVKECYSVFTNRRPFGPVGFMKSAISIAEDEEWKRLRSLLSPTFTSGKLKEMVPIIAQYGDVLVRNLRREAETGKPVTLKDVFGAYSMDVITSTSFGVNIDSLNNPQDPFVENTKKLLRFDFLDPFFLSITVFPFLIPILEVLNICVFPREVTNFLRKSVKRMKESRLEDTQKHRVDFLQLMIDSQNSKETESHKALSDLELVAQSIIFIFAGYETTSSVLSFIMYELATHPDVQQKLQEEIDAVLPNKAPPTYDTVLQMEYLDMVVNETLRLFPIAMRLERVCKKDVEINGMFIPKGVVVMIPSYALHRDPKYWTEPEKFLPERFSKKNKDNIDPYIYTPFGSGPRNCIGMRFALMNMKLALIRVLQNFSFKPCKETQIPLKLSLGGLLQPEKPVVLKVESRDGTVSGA
Source text: National Center for Advancing Translational Sciences [NCATS]
U.S. Environmental Protection Agency [EPA]
National Institutes of Environmental Health Sciences [NIEHS]
National Toxicology Program [NTP]
U.S. Food and Drug Administration [FDA]
Cytochrome P450 (CYP) enzymes are membrane-bound hemeproteins that play a key role in metabolism of drugs and xenobiotics. Evaluation of the effect of chemicals on CYP isozymes is useful to minimize the adverse drug reactions and toxicities in drug development process. Tox21 chemicals were tested for their effect on CYP enzyme activities by using P450-Glo (TM) screening systems (Promega Corporation, Madison, WI). These systems provide a luminescent method containing proluciferin substrates and are converted to luciferin products by CYP isozymes. The luciferin products formed are detected with a luciferin detection reagent, and the amount of light produced is proportional to CYP activity. P450-Glo (TM) CYP3A4 screening system (Catalog. No. V9910) was used to detect the compounds that interfere in CYP3A4 activity. The positive control compound used for CYP3A4 assay is ketoconazole (Sigma-Aldrich, St. Louis, MO).
Tox21 Assay Protocol Summary:
Two ul of enzyme-substrate mix was dispensed into medium binding white/solid 1536-well plates (Greiner Bio-One North America Inc., Monroe, NC) using a BioRaptr Flying Reagent Dispenser (FRD, Beckman Coulter, Brea, CA). Compounds dissolved in DMSO and positive control (ketoconazole) were transferred to the assay plates at 23 nl using a Pintool station (Wako, San Diego, CA). The assay plates were incubated at room temperature for 10 min. Then 2 ul of NADPH regeneration solution was added to each well of the assay plates using an FRD and incubated at room temperature for 1 h. The reaction was stopped by adding 4 ul of detection reagent using an FRD and after 20 min incubation at room temperature the luminescence signal was measured using a ViewLux plate reader (Perkin Elmer, Shelton, CT). Data were expressed as relative luminescence units.
For CC(=O)Nc1ncc([N+](=O)[O-])s1, the “activity change, negative = inhibition” value was 3.14% [at 52.9 µM]. For CCCCCC1CCCC(=O)O1 (stereo not given), the “activity change, negative = inhibition” value was 7.72%. NS(=O)(=O)c1cc2c(cc1Cl)NC(C(Cl)Cl)NS2(=O)=O (stereo not given) was tested, and the “activity change, negative = inhibition” value was -7.06% [at 52.9 µM]. With NS(=O)(=O)c1ccc(Cl)c(S(N)(=O)=O)c1 the “activity change, negative = inhibition” value was 2.48% [at 52.9 µM]. For CCC1Nc2cc(Cl)c(S(N)(=O)=O)cc2S(=O)(=O)N1 (stereo not given), the “activity change, negative = inhibition” value was -20.6% [at 52.9 µM]. For CC(=O)c1ccc(OCC(=O)N2CCCCC2)cc1, the “activity change, negative = inhibition” value was 6.53% [at 52.9 µM]. With Cc1ccccc1OCC1CO1 (stereo not given) the “activity change, negative = inhibition” value was 8.27%. In the case of O=C(Nc1cccc(C2=NCCN2)c1)Nc1cccc(C2=NCCN2)c1, the activity change, negative = inhibition is reported as 41.3% [at 23.6 µM]. With CCCCCCCCCCCCC1CO1 (stereo not given) the “activity change, negative = inhibition” value was 1.87%. In the case of CNC(=O)NC, the “activity change, negative = inhibition” value is reported as -2.89%. O=C1NC2NC(=O)NC2N1 (stereo not given) was tested, and the “activity change, negative = inhibition” value was 0.789%. In the case of CC(=O)OC(C(=O)c1ccccc1)c1ccccc1 (stereo not given), the “activity change, negative = inhibition” value is reported as 298%. With CCCCOC(=O)C(=O)OCCCC the “activity change, negative = inhibition” value was 1.61%. In the case of Nc1ccc(S(=O)(=O)NC(=O)c2ccccc2)cc1, the “activity change, negative = inhibition” value is reported as 10.3% [at 52.9 µM]. For CCCCC(C)C(=O)O (stereo not given), the “activity change, negative = inhibition” value was 5.99%. In the case of Nc1cc(Cl)cc(S(=O)(=O)O)c1O, the “activity change, negative = inhibition” value is reported as -10.7%. With CC(C)COC(=O)/C=C/c1ccccc1 the “activity change, negative = inhibition” value was 42.4%. CCC(=O)c1ccc(O)cc1 was tested, and the “activity change, negative = inhibition” value was 6.42% [at 52.9 µM]. For COC(=O)CCC(=O)O, the “activity change, negative = inhibition” value was 3.72%. In the case of C/C=C(\C)C(=O)OCC/C=C\CC, the “activity change, negative = inhibition” value is reported as 3.56%. In the case of CCC(C)N (stereo not given), the “activity change, negative = inhibition” value is reported as 8.79%. With CC(C)CCO the “activity change, negative = inhibition” value was 4.75%. Cc1cc(C)cc([N+](=O)[O-])c1 was tested, and the “activity change, negative = inhibition” value was 0.307%. In the case of CC1=CC[C@H](CC=O)C1(C)C, the Potency is reported as 63.3 µM (active). In the case of CCN1CN(CC)CN(CC)C1, the “activity change, negative = inhibition” value is reported as -1.66%. For Cc1nc([N+](=O)[O-])cn1-c1ccc([N+](=O)[O-])cc1, the “activity change, negative = inhibition” value was 8.25% [at 52.9 µM]. C[N+](C)(C)CC(O)CCl (stereo not given) was tested, and the “activity change, negative = inhibition” value was 0.821%. With O=C(O)/C=C/c1ccccc1 the “activity change, negative = inhibition” value was 17.1%. For CCCCCCCC[Si](OCC)(OCC)OCC, the “activity change, negative = inhibition” value was 11.7%. For SCCSCCS, the “activity change, negative = inhibition” value was 0.697%. O=[Si]=O was tested, and the “activity change, negative = inhibition” value was 5.58%. In the case of Cc1ccc(S(=O)(=O)NC(=O)NC2CCCCCCC2)cc1, the “activity change, negative = inhibition” value is reported as -13.8% [at 52.9 µM]. CCCCC/C=C/CC(=O)OC was tested, and the “activity change, negative = inhibition” value was -1.19%. For CCCCCCCCCCCCCC(=O)OC, the “activity change, negative = inhibition” value was 13.9%. With Nc1cc(C(=O)O)ccc1Cl the “activity change, negative = inhibition” value was 16.1%. With CCc1nccnc1C the “activity change, negative = inhibition” value was 8.7%. For Cc1oc(=O)oc1CN1CCN(c2cc3c(cc2F)c(=O)c(C(=O)O)c2n3C(C)S2)CC1 (stereo not given), the “activity change, negative = inhibition” value was 22.7% [at 52.9 µM]. FC(F)(F)c1ccc(Cl)cc1Cl was tested, and the “activity change, negative = inhibition” value was 6.37%. For NS(=O)(=O)c1ccccc1OC(F)(F)F, the “activity change, negative = inhibition” value was -0.515%. In the case of O=c1cc(O)c(Cl)c[nH]1, the “activity change, negative = inhibition” value is reported as 3.74% [at 52.9 µM].
